Data as given in PubChem BioAssay AID463213 (Sanford-Burnham Center for Chemical Genomics, 2010).
Among all 7,400 compounds or so, about 4,100 (55%) were called active. The set was probably picked from earlier hits. These entries were drawn from the full list. Unmarked numbers belong to inactive results.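 Rule for the calls: active = inhibition of yeast growth at or above a set limit in either of two repeat tests at 20 µM; inactive = the rest.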

Assay: tim10-1 ts yeast growth inhibition, retested – single concentration, luminescence, S. cerevisiae, confirmation (AID 463213);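 note: tim10-1 mutant grown at permissive 25 °C to find synthetic lethal compounds; 0% = DMSO yeast wells and 100% = medium wells without yeast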
Details: S. cerevisiae tim10-1 ts strain growth, BacTiter-Glo, 24 h; at 20 µM; active compounds read high
For `CCOC(=O)c1c(-c2ccccc2)oc2cc(Br)c(O)cc12`, the inhibition was 39.4% (active). For `O=C1NC(Nc2nc3ccccc3s2)(C(F)(F)F)C(=O)N1C1CCCCC1` (stereo not given), the inhibition was 35.5% (active). `CC(C)c1nccn1S(=O)(=O)c1cc([N+](=O)[O-])ccc1Cl` gave an inhibition of 28.7%. In the case of `O=C(NC1CCCCC1)c1ccc(-c2ccc(Cl)cc2)o1`, the inhibition is reported as 39% (active). With `O=C(CCCN1C(=O)/C(=C/c2ccccc2)SC1=S)Nc1ccc(O)cc1` the inhibition was 28.7% (active). In the case of `COc1ccc(C(=O)Nc2ccc(-n3nncc3C(C)(C)C)cc2)cc1`, the inhibition is reported as 38.6% (active). In the case of `CCOC(=O)C1(S(=O)(=O)c2ccccc2)CCN(Cc2ccccc2)CC1`, the inhibition is reported as 14.3%. For `N/C(=N\OC(=O)Cc1ccccc1[N+](=O)[O-])c1ccc(Br)cc1`, the inhibition was 55.3% (active). In the case of `COc1ccc(CCNc2cc(C)nc3c(-c4ccc(Cl)cc4)c(C)nn23)cc1OC`, the inhibition is reported as 24%. `COC(=O)c1ccc(NC(=O)c2ccccc2NS(=O)(=O)c2ccccc2)cc1` showed an inhibition of 19.4%. With `O=C(COc1ccccc1F)NNC(=O)c1ccc(N2CCCCC2)c([N+](=O)[O-])c1` the inhibition was 25.8%. With `CC1CCc2sc3nc(N4CCN(CCO)CC4)n4ncnc4c3c2C1` (stereo not given) the inhibition was 27.2%. In the case of `O=C(Nc1nnc(SCc2c(Cl)cccc2Cl)s1)C1CCCO1` (stereo not given), the inhibition is reported as 37% (active). With `CSC(=S)N/N=C/c1c[nH]c2ccccc12` the inhibition was 41.7% (active). With `FC(F)(F)Oc1ccc(NC(=S)NCc2ccccc2)cc1` the inhibition was 47% (active). With `CCCCCCCCn1c2c(c(=N)c3c1CCC3)CCCC2` the inhibition was 30.4% (active). Compound `Cn1c(C(=O)OC(C(=O)NC2CCCCC2)c2ccccn2)cc2sccc21` (stereo not given) has an inhibition of 17.9%. `Cc1[nH][nH]c(=O)c1C(c1ccc(-c2ccc(Cl)cc2)o1)c1c(C)[nH][nH]c1=O` gave an inhibition of 29%. For `Cc1nn(Cc2ccc(Cl)c(Cl)c2)c(C)c1NC(=O)c1cc(C2CC2)on1`, the inhibition was 51.2% (active). With `O=[N+]([O-])c1ccc(N/N=C/c2ccccc2)cc1` the inhibition was 27%. In the case of `c1ccc(-c2cn3c(n2)CCc2ccc4cccnc4c2-3)cc1`, the inhibition is reported as 30.3% (active). With `CC(Nc1nc(C(F)(F)F)nc2ccccc12)c1cccs1` (stereo not given) the inhibition was 30.1% (active). In the case of `COc1ccc(C)cc1Nc1nc(C)nc2c1oc1ccccc12`, the inhibition is reported as 25.5%. For `O=C(NNc1c2ccccc2nc2ccccc12)c1cc2ccccc2cc1O`, the inhibition was 40.6% (active). For `Cc1nnnn1/C(=C\c1ccccc1)C(=O)OCC(=O)N1CC2(C)CC1CC(C)(C)C2` (stereo not given), the inhibition was 48.4% (active). Work on `CCCCCCCCCCCCCCCC(=O)OC/C=C(C)/C=C/C=C(C)/C=C/C1=C(C)CCCC1(C)C` yielded an inhibition of 17.2%. In the case of `N/C(=N\OC(=O)CCC1CCCCC1)c1ccccn1`, the inhibition is reported as 45.5% (active). In the case of `Cc1ccc(NC(=O)CN2CCC3(O)CCCCC3C2c2ccc3c(c2)OCO3)c(C)c1` (stereo not given), the inhibition is reported as 37.5% (active). In the case of `O=[N+]([O-])c1ccc(C=Nc2ccc(Cl)cc2Cl)s1`, the inhibition is reported as 69.8% (active). For `Cc1ccccc1OCC(=O)Nc1ccc(N2CCN(C(=O)C(C)C)CC2)c(Cl)c1`, the inhibition was 66.9% (active). Work on `CCNC(=S)N(CCc1c(C)[nH]c2ccc(C)cc12)Cc1ccco1` yielded an inhibition of 24.5%. With `Cc1ccc(SC(CC(=O)c2ccc(C(C)(C)C)cc2)C(=O)O)cc1` (stereo not given) the inhibition was 38.5% (active). In the case of `N#CC1(C#N)C(C(=O)C23CC4CC(CC(C4)C2)C3)C12CCOCC2` (stereo not given), the inhibition is reported as 41.9% (active). Compound `COc1ccc(C(=O)/C=C/c2ccc(-c3ccccc3)cc2)cc1CSCC(=O)O` has an inhibition of 22.9%. With `Cc1[nH]n(-c2ccc([N+](=O)[O-])cc2)c(=O)c1C=NCCN1CCN(C(=O)c2ccccc2F)CC1` the inhibition was 40.4% (active). With `CCCc1[nH]nc2c1C(c1ccc(Br)s1)C(C#N)=C(N)O2` (stereo not given) the inhibition was 79.5% (active). For `N/C(Cc1ccc([N+](=O)[O-])cc1)=N\OC(=O)C1CCCCC1`, the inhibition was 79.8% (active). In the case of `O=C(ON=C1CCN(S(=O)(=O)c2ccccc2)CC1)c1ccc(Cl)cc1`, the inhibition is reported as 61% (active). `COc1ccc2nc(NC(=O)[C@@H]3CCCN3C(=O)c3cccs3)sc2c1` gave an inhibition of 19.9%. In the case of `Cc1onc(NC(=O)c2ccc([N+](=O)[O-])o2)c1Br`, the inhibition is reported as 45.9% (active). For `O=[N+]([O-])c1ccc2oc(-c3cccc(O)c3)nc2c1`, the inhibition was 49.8% (active). With `CCOC(=O)c1ccccc1CN1C(=O)c2ccccc2S1(=O)=O` the inhibition was 17.6%. For `O=C(O/N=C(/c1ccccc1)c1ccncc1)c1ccccc1[N+](=O)[O-]`, the inhibition was 35.3% (active). Work on `O=C1CC(c2ccccc2)=NN1c1ccc([N+](=O)[O-])cc1` yielded an inhibition of 23.8%. With `C[C@@H](NC(=O)OC(C)(C)C)c1nnc(S(=O)(=O)Cc2ccccc2)o1` the inhibition was 48.3% (active). For `N/C(=N\OC(=O)Nc1ccc(Cl)c(Cl)c1)c1ncc(C(F)(F)F)cc1Cl`, the inhibition was 67.4% (active). For `Fc1ccc(N2CCN(Cc3cnc(Oc4ccc(Br)cc4)s3)CC2)cc1`, the inhibition was 28.4%. With `Cc1cccc(NC(=S)Nc2ccc(Cl)c(Cl)c2)c1` the inhibition was 50.9% (active). For `CCCc1nc2c(c(=O)c3ccccc3n2C)c(=O)n1C1CCCCCC1`, the inhibition was 28.5%. Compound `O=C(NCCN1C(=O)S/C(=C\c2cccnc2)C1=O)c1cccc(OC(F)F)c1` has an inhibition of 27.6%. Work on `CCOc1ccccc1N1CCN(C(=O)c2ccc3[nH]c(C)c(C)c3c2)CC1` yielded an inhibition of 16.4%. In the case of `COc1ccc2c(c1)cc1n2CCN=C1NN`, the inhibition is reported as 27.9%. In the case of `CNC(C)C#Cc1ccc2sc3cc(OC)c(OC)cc3c(=O)c2c1` (stereo not given), the inhibition is reported as 31.8% (active). In the case of `CC(=O)Nc1ccc(/C=C/C(=O)c2ccccc2)cc1`, the inhibition is reported as 36.3% (active). For `Cc1ccc(-c2ccc(/C=C(\C#N)C(N)=S)o2)c([N+](=O)[O-])c1`, the inhibition was 48.3% (active). In the case of `Cc1ccc(-c2cn3cc(C)ccc3n2)cc1`, the inhibition is reported as 43.9% (active). `O=C(c1ccc(CSc2ccccc2)cc1)N1CCCCCC1` gave an inhibition of 26.4%. Compound `Cn1c(-c2sccc2OCc2cccc(C(F)(F)F)c2)n[nH]c1=S` has an inhibition of 25.1%. Work on `CCc1ccc(C(=O)NC(=S)Nc2ccccc2N2CCOCC2)cc1` yielded an inhibition of 17.1%. For `Cc1ccc(C(C[N+](=O)[O-])c2c(C)cc3ccccn23)cc1` (stereo not given), the inhibition was 30.6% (active). `COc1ccccc1N1CCN(C(=O)c2cc(=O)c3cc(C)cc(C)c3o2)CC1` showed an inhibition of 24.9%. `C#CCN1C(=O)C(O)(CC(=O)c2cc(OC)ccc2OC)c2ccccc21` (stereo not given) gave an inhibition of 30.6%. In the case of `CN(C)CCCN(C(=O)c1ccc(S(=O)(=O)N2CCCc3ccccc32)cc1)c1nc2ccc(F)cc2s1`, the inhibition is reported as 44.5% (active). Work on `OC(CNCC1CCCO1)Cn1c2ccc(Br)cc2c2cc(Br)ccc21` (stereo not given) yielded an inhibition of 3.65%. In the case of `COc1ccc(NCc2nnc(SCc3ccccc3)n2-c2ccc(OC)cc2)cc1`, the inhibition is reported as 38.9% (active). In the case of `Cc1ccccc1NCC(=O)N/N=C\c1ccc([N+](=O)[O-])s1`, the inhibition is reported as 44.2% (active). In the case of `O=C(NCc1ccco1)c1cccn2c(=O)c3c4c(sc3nc12)CCCC4`, the inhibition is reported as 42.4% (active). For `O=C1c2ccccc2S(=O)(=O)N1CC(O)Cn1c2ccccc2c2ccccc21` (stereo not given), the inhibition was 51.1% (active). For `O=c1c(-c2ccc3c(c2)OCCO3)c(C(F)(F)F)oc2cc(O)cc(O)c12`, the inhibition was 22.5%. In the case of `Cc1ccc2nc(N(CCN(C)C)C(=O)C3=COCCO3)sc2c1`, the inhibition is reported as 35.6% (active). Compound `Brc1ccc(C2=CC(c3ccco3)n3ncnc3N2)cc1` (stereo not given) has an inhibition of 18.9%. `COc1ccccc1NC(=O)C1=C(C)Nc2nnnn2C1c1cccc(Br)c1` (stereo not given) showed an inhibition of 28.7%. For `Cc1ccc(C(=O)/C=C/c2c(C)nn(-c3ccccc3)c2Cl)cc1`, the inhibition was 38% (active). For `CCn1c(/C=C/c2ccc([N+](=O)[O-])o2)nc2ccccc2c1=O`, the inhibition was 45.9% (active). Work on `C=CCNC(=S)N1CCN(CCN=Cc2c(C)[nH]n(-c3ccc([N+](=O)[O-])cc3)c2=O)CC1` yielded an inhibition of 27.4%. With `CC1(C)CCSC(/C=C/c2ccccc2)=N1` the inhibition was 49.4% (active). For `Cc1cccc(NC(=O)c2ccc([N+](=O)[O-])o2)c1`, the inhibition was 50.1% (active). For `Cc1ccc(C)c(N2CCN(C(=O)CCCCn3c(=O)[nH]c4ccccc4c3=O)CC2)c1`, the inhibition was 17.4%. In the case of `O=C(Nc1ccc(Br)cn1)c1ccc([N+](=O)[O-])o1`, the inhibition is reported as 59.5% (active). Compound `Nc1ccc(-c2nnc(-c3ccc(-c4ccccc4)cc3)o2)cc1` has an inhibition of 25.1%. For `O=C(/C=C/c1ccc(Cl)c([N+](=O)[O-])c1)c1ccc(O)cc1`, the inhibition was 48.3% (active). Work on `Cc1ccc(/C(N)=N/OC(=O)COc2ccc(Cl)c(C)c2)cc1` yielded an inhibition of 29.1%. In the case of `Cc1ccc(-c2csc(-c3c[nH]c4ccccc34)n2)cc1`, the inhibition is reported as 50.9% (active). With `COc1cc(Cl)c(C)cc1NC(=O)CSc1nnc(-c2ccco2)n1CC(C)C` the inhibition was 24.4%. In the case of `COc1ccc(/C=C2/SC(=O)N(CCCCCC(=O)Nc3ccccc3C(=O)O)C2=S)cc1`, the inhibition is reported as 4.8%. With `CCOC(=O)c1c(CN2CCOCC2)n(-c2ccccc2)c2ccc(O)cc12` the inhibition was 22.6%. `CC1=CC(C)(C)Nc2ccc(OC(=O)CN3C(=O)C4CCCCC4C3=O)cc21` (stereo not given) showed an inhibition of 22.8%. With `CCOC(=O)Cc1csc(NC(=O)CSc2ccc(Br)cc2)n1` the inhibition was 31.3% (active). With `COc1ccc(OC)c2sc(NC(=O)C3COc4ccccc4O3)nc12` (stereo not given) the inhibition was 23.6%. With `O=C1Nc2ccc(Br)cc2/C1=N/N=C/C1=C(N2CCOCC2)C(=C\c2ccccc2)/CC1` the inhibition was 59.5% (active). For `Cc1[nH]n(C(N)=S)c(=O)c1N=Nc1ccc(Cl)cc1Cl`, the inhibition was 61.3% (active). `COc1cc(C(=O)Nc2nccs2)cc(OC)c1OC` gave an inhibition of 29%. With `COc1ccc(C(=O)Nc2ccccc2C(=O)N/N=C/c2ccc(O)c(OC)c2)cc1` the inhibition was 91.6% (active). With `O=C(c1ccccc1)N1CCC(CC2CC(c3ccc(Cl)cc3)=NO2)(C(=O)NCC2CCCCC2)CC1` (stereo not given) the inhibition was 34% (active). In the case of `CSc1nnc2ccc(-c3ccc(C)cc3)nn12`, the inhibition is reported as 24.9%.
